The source made the active and inactive calls.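 How the source made its calls: active means response changes with concentration, giving a dose-dependent curve as judged by the depositor; inactive means the rest, with no dose-dependent response.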
What follows are compounds tested against Muscarinic acetylcholine receptor M3 (Rattus norvegicus) (UniProt P08483) (assay: off-target potentiation of rat M3 ACh response – CHO-K1 cells, calcium fluorescence, ACh EC20, selectivity assay for M4 PAM optimization project, SAR follow-up (AID 623943)). Conditions: CHO-K1 rM3, calcium fluorescence, PAM mode with ACh EC20; series mostly up to 30 µM; % ACh max response: at the top concentration.

outcome, inactive:
Cc1nc2sc(C(=O)NCc3ccc4c(c3)OCO4)c(N)c2c(C)c1Cl
Cc1nc2sc(C(=O)NCc3ccccc3)c(N)c2c(C)c1Cl
Cc1nc2sc(C(=O)NCc3ccncc3)c(N)c2c(C)c1Cl
Cc1nc2sc(C(=O)NCc3cccnc3)c(N)c2c(C)c1Cl

% ACh max response, inactive:
Cc1nc2sc(C(=O)NCc3nccs3)c(N)c2c(C)c1Cl 20.6
Cc1nc2sc(C(=O)NCc3ccncn3)c(N)c2c(C)c1Cl 17.7
Cc1nc2sc(C(=O)NCc3cccc(F)c3F)c(N)c2c(C)c1Cl 15.9
COc1ccc(C)c2sc(NC(=O)c3ccncc3)nc12 18.2
Cc1nc2sc(C(=O)NCCc3ccncc3)c(N)c2c(C)c1Cl 19.2
Cc1nc2sc(C(=O)NC3CC3)c(N)c2c(C)c1Cl 19.5

Source: PubChem BioAssay AID623943 (Vanderbilt Specialized Chemistry Center, 2012)
